Screens deposited in PubChem BioAssay by National Center for Advancing Translational Sciences (NCATS).
Rows were chosen to be rich in hits. Some 7.3% of all compounds tested hit in one or more screens of this group.
FLuc counter: qHTS profiling assay for firefly luciferase inhibitor/activator using purifed enzyme and Km concentrations of substrates (counterscreen for miR-21 project) | purified FLuc, Km substrates, luminescence inhibition | Potency, µM (doses to about 57.5 µM), for the others: at the highest dose activity change, negative = inhibition, actives largely listed as inhibitors | actives 6.9% (n = 360,000) | Luciferin 4-monooxygenase (Photinus pyralis), P08659;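 further: plate controls were vehicle for no effect and reference inhibitor for full effect; nearly all actives have a fitted effect of over 55% in size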
Target sequence (P08659 whole entry, looked up): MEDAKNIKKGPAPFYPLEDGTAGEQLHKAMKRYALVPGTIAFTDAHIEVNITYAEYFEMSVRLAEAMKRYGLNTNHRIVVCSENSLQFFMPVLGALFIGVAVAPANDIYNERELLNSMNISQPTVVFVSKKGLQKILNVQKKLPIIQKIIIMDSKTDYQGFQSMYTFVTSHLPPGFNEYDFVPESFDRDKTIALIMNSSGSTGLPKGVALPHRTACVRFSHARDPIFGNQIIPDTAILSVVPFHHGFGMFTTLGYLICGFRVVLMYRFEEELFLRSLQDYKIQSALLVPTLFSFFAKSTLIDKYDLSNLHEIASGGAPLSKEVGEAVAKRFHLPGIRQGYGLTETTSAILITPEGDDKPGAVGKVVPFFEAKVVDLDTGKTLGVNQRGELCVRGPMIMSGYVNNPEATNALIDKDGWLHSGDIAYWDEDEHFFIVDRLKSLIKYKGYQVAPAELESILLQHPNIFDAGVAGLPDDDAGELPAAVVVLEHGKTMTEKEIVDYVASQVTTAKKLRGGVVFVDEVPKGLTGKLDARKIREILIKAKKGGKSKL
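Purified P. pyralis luciferase, 10 nM final, with Km-level 10 uM D-luciferin and 10 uM ATP in 50 mM Tris acetate pH 7.5, 10 mM Mg acetate, 0.01% Tween-20, 0.05% BSA; 6-point qHTS titration about 60 µM downward; luminescence read.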
ELG1 genotoxic: qHTS screen for small molecules that induce genotoxicity in human embryonic kidney (HEK293T) cells expressing luciferase-tagged ELG1. Potency, µM (doses to about 46 µM), for inactives: top-dose activity change, positive = activation, usual class: activators. actives 1.3% (n = 330,000). AID 504466, 2011. HEK293T ELG1-luciferase reporter, luminescence, 16 h; further: % of control where 0% means no effect; nearly all actives have a fitted effect of over 60% in size
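HEK293T cells expressing luciferase-tagged ELG1 were exposed to compound or DMSO vehicle for 16 hr at 37 °C and 5% CO2. Luciferase activity was then measured with ONE-Glo after 30 min at room temperature.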
Rab9 promoter act: qHTS Assay for Rab9 Promoter Activators; Huh7 Rab9 promoter-luciferase reporter, luminescence, 24 h; Potency, µM (series often up to 9.22 µM), for the others: at the top dose activation, negative = inhibition, hits mostly activators; actives 2.8% (n = 320,000); AID 485297, 2010; further: % of control where 0% means no effect; nearly all actives have a fitted effect of over 60% in size
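Steps: seed 1500 Huh7 Rab9-luc cells per well, rest 2 h at 37 °C; add compound in DMSO; incubate 24 h; add luciferase reagent, 10 min ambient; read luminescence.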
KinaseGlo FLuc: Counterscreen for Luciferase (Kinase-Glo TM) Inhibition; Luciferin 4-monooxygenase (Photuris pensylvanica), Q27757; Kinase-Glo luciferase, ATP luminescence, 8 min; Potency, µM (series often up to 38.3 µM), for inactives: top-dose activity change, negative = inhibition, actives largely listed as inhibitors; actives 0.28% (n = 200,000); further: on the % scale 0 is the no-effect control and ±100 the full control effect; nearly all actives have a fitted effect of over 60% in size
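Light output from Kinase-Glo luciferase with luciferin and 10 uM ATP in 50 mM imidazole pH 7.2, KCl, MgCl2, Tween 20, BSA; compound pin-delivered, 8-min ambient incubation, then luminescence read.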
SMN2 splice up: qHTS Assay for Enhancers of SMN2 Splice Variant Expression. HEK293 SMN2-luciferase splicing reporter, luminescence, 30-36 h. Potency, µM (highest dose often 46.1 µM), for inactives: at the highest dose activity change, positive = activation, actives largely listed as activators. actives 2.8% (n = 210,000). AID 1458, 2008; further: % of control where 0% means no effect; nearly all actives have a fitted effect of over 55% in size
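qHTS luciferase splicing reporter: luminescence rises when SMN2 exon 7 is included in transfected HEK293 cells. Compound exposure lasted 30-36 h at 37C, with 4.5 mM final sodium butyrate as control, followed by a ONE-Glo read.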
NPC1 prom act: qHTS Assay for NPC1 Promoter Activators; Huh7 NPC1 promoter luciferase reporter, 24 h; Potency, µM (titrated, usually from 9.22 µM), for inactives: at the top dose activation, usual class: activators; actives 2.4% (n = 320,000); further: % of control where 0% means no effect; nearly all actives have a fitted effect of over 60% in size
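Luciferase expression driven by the NPC1 promoter was measured in stably transfected Huh7 cells after a 24 h compound incubation, using a luciferase reagent and a luminescence read.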
Starred values were filed as active, the others as inactive; ? = inconclusive; . = no result given; [ ] = dose if it differs, or a comment. The call rests on the fitted dose curve; in most records, active means well fitted curve in the direction sought with a large enough effect; inconclusive means small, poorly fitted or top-dose-only effect, or another doubt; inactive means no such curve, though single readings can be large; an effect the other way counts as inactive or inconclusive. Potency means the concentration at half of the fitted maximal effect.

SMILES	FLuc counter	ELG1 genotoxic	Rab9 promoter act	KinaseGlo FLuc	SMN2 splice up	NPC1 prom act
CCc1ccc(S(=O)(=O)Nc2ccc3oc(C)c(C(=O)OCCOC)c3c2)cc1	?	.	.	.	-13%	.
CCCCN(C)CCNC(=O)c1ccc2c(=O)n(CCc3ccccc3)c(=O)[nH]c2c1	1%	.	.	.	-35%	.
N/C(=N\OC(=O)c1ccc2c(c1)OCO2)c1cccnc1	1.2µM*	?	?	?	.	?
Cn1c(-c2ccc3ccccc3n2)[n+](C)c2ccccc21	21µM*	-3%	-31%	.	.	-12%
Cc1ccc(NC(=O)COC(=O)CCc2ccccc2)c(Cl)c1	17µM*	8%	-2%	.	.	-1%
COc1cc2ccccc2cc1C(=O)Nc1ccc(Br)cn1	?	?	1.8µM*	.	.	1.6µM*
Cc1ccc(CCNS(=O)(=O)c2cc(-c3cc(C)no3)ccc2C)cc1	2%	.	.	.	.	.
Cc1ccc(C)c(N2CCN(S(=O)(=O)c3c(C(=O)N4CCC(C)CC4)c(C)n(C)c3C)CC2)c1	4%	.	.	.	.	.
Cc1sc(NC(=O)c2ccc(Br)s2)c(C(N)=O)c1C	1.7µM*	?	?	-10%	10µM*	?
CSc1nc2sc3c(c2c(=O)n1C)CCC3	-6%	3%	-2%	.	.	0%
O=C(CC1CCCCC1)Nc1nc2ccccc2s1	?	?	1.6µM*	2%	11µM*	1.8µM*
N=C1S/C(=C\c2cccc3ccccc23)C(=O)N1c1ccc(F)cc1	6%	-1%	-4%	6%	-18%	-14%
Cc1ccc2nc(NC(=O)COC(=O)CSc3nc(C)cc(C)n3)sc2c1	?	9%	?	-10%	21%	?
Nc1c2c3c(sc2nc(=O)n1N)CCCC3	-8%	0%	-12%	-3%	.	0%
CCN1C(=O)C(Cc2nc3ccccc3c(=O)n2-c2ccccc2)c2cc(Br)ccc21 (stereo unspecified)	-11%	.	.	.	-9%	.
Cc1nc(-c2ccccc2)sc1C(=O)NN	4%	-9%	-10%	-4%	-32%	-5%
CCCCOc1ccc(C2=CSC3=NCCN23)cc1[N+](=O)[O-]	-1%	8%	-3%	.	.	-1%
Cc1ccc(-c2cn3cccnc3n2)cc1	15µM*	-16%	?	?	.	2.8µM*
NCCC[C@@H](CC(=O)N[C@@H]1CCCC[C@H]1C(=O)N[C@H](CC(=O)N[C@@H](CCC(=O)O)CC(=O)O)Cc1ccccc1)NC(=O)C[C@H](Cc1ccccc1)NC(=O)[C@@H]1CCCC[C@H]1N	.	.	.	1%	-3%	.
C1CCC[C@H]2CCCN3CC[C@H](CCCCCC[C@@H]4CCCN5CC[C@H](CC1)OC45)OC23	.	.	.	.	9%	.
Fc1ccc(CSc2ccc(-c3ccc4c(c3)OCO4)nn2)cc1	?	13%	-4%	1%	7%	2%
S=C(Nc1ccc2c(c1)OCCO2)Nc1ccccc1Cl	15µM*	?	25%	.	.	19%
CC(C)(C)c1ccc(C(=O)c2c[nH]c(C(=O)NCc3cccnc3)c2)cc1	7.6µM*	-5%	24%	8%	-6%	17%
O=C(CN1C(=O)S/C(=C\c2ccc(C(=O)O)cc2)C1=O)Nc1ccccc1	-14%	-2%	3%	.	.	-1%
CCOC(=O)c1c(C)c(-c2ccccc2)n(CC(=O)NCc2ccccc2)c1C	-5%	.	.	.	2%	.
CCOc1ccc(/C=C/C(=O)NC2CCCCC2)cc1	?	7%	17%	.	.	19%
